A short description of test [1]: qHTS assay for small molecule agonists of the p53 signaling pathway (AID 651631; calls by dose curve; also: nearly all actives have a fitted effect of over 15% in size). The method, boiled down:
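Stably transfected HCT-116 cells (beta-lactamase behind p53 response elements) get compounds after a 5 h settling period; 16 h later at 37 °C, FRET substrate is loaded and fluorescence read after 2 h.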
Background: Quantitative high-throughput screening tests each substance at several concentrations.

A short description of test [2]: qHTS assay for small molecules that induce genotoxicity in human embryonic kidney cells expressing luciferase-tagged ATAD5 (AID 651632). Also: nearly all actives have a fitted effect of over 15% in size. The method, boiled down:
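HEK293T cells carrying a luciferase reporter tagged to ATAD5 were exposed to compound or DMSO vehicle for 16 hr at 37C, 5% CO2. Amplite was added, and after 30 min at room temperature luciferase activity was read as a marker of ATAD5 induction.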

The nature of test [3]: qHTS assay for small molecule agonists of the p53 signaling pathway - cell viability (AID 651633; calls by dose curve;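 also: p53RE-bla HCT reporter cells with a stable beta-lactamase p53 reporter; series mostly up to about 83 µM; nearly all actives have a fitted effect of over 30% in size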). An outline of the steps:
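p53RE-bla cells, seeded at 4,000 per well and rested 5 h at 37 C/5% CO2, received compounds in DMSO for 16 h at 37 C. CellTiter-Glo was then added, and luminescence was read after 30 min at room temperature to gauge cytotoxicity.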

Test [4] can be described thus: qHTS assay for small molecules that induce genotoxicity in human embryonic kidney cells expressing luciferase-tagged ATAD5 - cell viability (AID 651634; calls by dose curve; also: nearly all actives have a fitted effect of over 25% in size). The method, boiled down: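 HEK293T cells expressing luciferase-tagged ATAD5 were exposed to compound or DMSO for 15.5 hr at 37C, 5% CO2. Viability was then read as live-cell protease activity by CellTiter-Fluor fluorescence after 30 min at 37C.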

The nature of test [5]: qHTS assay for small molecule disruptors of the mitochondrial membrane potential - cell viability (AID 720634; calls by dose curve;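 also: human HepG2 liver cancer cells; series mostly up to about 83 µM; nearly all actives have a fitted effect of over 20% in size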). An outline of the steps:
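HepG2 cells seeded overnight at 37 C, then exposed to compound or DMSO for 1 hr at 37 C, 5% CO2. m-MPI dye added, then CellTiter-Glo for 30 min at room temperature; viability read as ATP luminescence.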

The nature of test [6]: qHTS assay to test for compound auto fluorescence at 590 nm (red) in HepG2 cells (AID 720674). The method, boiled down:
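Rose Bengal sodium served as the red fluorophore standard. HepG2 monolayers (overnight attachment, MEM with 10% FBS) were exposed to test compounds for 1 hr at 37 C and read at Ex 540/Em 590 nm.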

A short description of test [7]: qHTS assay to test for compound auto fluorescence at 535 nm (green) in HepG2 cells (AID 720675).
The nature of test [8]: qHTS assay to test for compound auto fluorescence at 590 nm (red) in HEK293 cells (AID 720679). An outline of the steps:
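Intensity at 540nm excitation and 590nm emission is reported as Rose Bengal sodium-equivalent autofluorescence. Measurements followed overnight exposure (37C, 5% CO2) of HEK293 cells, 2,000 per well, to 23 nL compound.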

Test [9] is described as follows: qHTS assay to test for compound auto fluorescence at 535 nm (green) in HEK293 cells (AID 720680).
Test [10] can be described thus: qHTS assay to test for compound auto fluorescence at 460 nm (blue) in HEK293 cell free culture (AID 720681). An outline of the steps: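 Test compounds were pinned into cell-free culture medium (DMEM with 10% FBS) and fluorescence was read directly at Ex/Em 405/460 nm. Signals were expressed as fluorescence equivalents of triamterene, with DMSO vehicle as control.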

Test [11] in a line: qHTS assay to test for compound auto fluorescence at 535 nm (green) in HEK293 cell free culture (AID 720682). An outline of the steps: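 Using fluorescein as calibrant, autofluorescence was quantified at 485/535 nm in cell-free DMEM containing 10% FBS after pintool addition of compound or vehicle.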
Test [12] can be described thus: qHTS assay to test for compound auto fluorescence at 590 nm (red) in HEK293 cell free culture (AID 720683). The method, boiled down:
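Tox21 10K library compounds were pinned into cell-free DMEM with 10% FBS and fluorescence was read at excitation 540 nm. Activity is expressed as Rose Bengal sodium equivalency.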

A short description of test [13]: qHTS assay to test for compound auto fluorescence at 590 nm (red) in HepG2 cell free culture (AID 720684). The method, boiled down: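 Measured in medium alone (MEM containing 10% FBS) following pintool addition of compound; emission at 590 nm with 540 nm excitation, referenced to Rose Bengal sodium.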
Test [14] can be described thus: qHTS assay to test for compound auto fluorescence at 460 nm (blue) in HepG2 cell free culture (AID 720685). The method, boiled down: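 Compound (23 nL) or DMSO pinned into cell-free MEM with 10% FBS; blue fluorescence read at 405/460 nm excitation/emission, expressed as auto-fluorescence equivalency to triamterene.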
A short description of test [15]: qHTS assay to test for compound auto fluorescence at 535 nm (green) in HepG2 cell free culture (AID 720686).
Test [16] in a line: qHTS assay to test for compound auto fluorescence at 460 nm (blue) in HepG2 cells (AID 720687). An outline of the steps: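 Cells (2,000/well in MEM with 10% FBS) attached overnight at 37 C, then were exposed to compound or DMSO for 1 hr at 37 C, 5% CO2. Fluorescence read at Ex/Em 405/460 nm, expressed as triamterene-equivalent signal.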
In test [17] the target is Glucocorticoid receptor (Homo sapiens) (UniProt P04150). Kind of test: qHTS assay to identify small molecule agonists of the glucocorticoid receptor (GR) signaling pathway (AID 720691; active = well fitted activation curve with a large enough effect in the signal ratio in the repeat runs, not every such curve was filed as active; the % refers to the signal ratio; also: potency is read from the fitted curve at half-maximal effect). The method, boiled down:
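GR-bla HeLa cells (beta-lactamase reporter under glucocorticoid response element) were plated 4 h at 37 C/5% CO2, given compounds in DMSO, and incubated 18 h at 37 C. LiveBLAzer B/G FRET substrate was added for 2 h at room temperature, then fluorescence intensity read.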

Test [18] shares this target. Kind of test: qHTS assay to identify small molecule antagonists of the glucocorticoid receptor (GR) signaling pathway (AID 720692; active = well fitted inhibition curve with a large enough effect in the signal ratio in the repeat runs, not every such curve was filed as active; the % refers to the signal ratio). An outline of the steps:
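GR-bla HeLa cells (beta-lactamase reporter under glucocorticoid response element) were pre-plated 4 h at 37 C, treated with compounds plus 5 nM dexamethasone (final) for 18 h, then read by LiveBLAzer B/G FRET fluorescence after 2 h.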

A short description of test [19]: qHTS assay to test for compound auto fluorescence at 460 nm (blue) in HEK293 cells (AID 720678). The method, boiled down: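 HEK293, 2,000 cells/well, 10% dialyzed FBS; attach 4-5 hr 37C; pin compound or DMSO; o/n 37C/5% CO2; fluorescence 405/460 nm; triamterene-equivalent units.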
Test [20] is described as follows: qHTS assay for small molecule disruptors of the mitochondrial membrane potential (AID 720635). An outline of the steps: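 HepG2 cells (2,000/well) attached overnight at 37C, then took compound for 1 hr at 37C, 5% CO2. Mito-MPS dye was added for 30 min; fluorescence was read at 490/535 nm (monomers) and 540/590 nm (aggregates).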

Molecules are shown by their SMILES. Values without a mark were called inactive. Inconclusive results are not listed. The source made the active and inactive calls. Unless noted, calls follow the shape of the dose curve; as a rule, active = well fitted curve in the direction sought with a large enough effect in the repeat runs; inconclusive = weak or mixed curves; inactive = no such curve, though single readings can be large; an effect the other way counts as inactive or inconclusive.
% is scaled to controls: 0 for no effect and ±100 for the full control effect.

Chain of Glucocorticoid receptor (Homo sapiens) (P04150 whole entry, looked up): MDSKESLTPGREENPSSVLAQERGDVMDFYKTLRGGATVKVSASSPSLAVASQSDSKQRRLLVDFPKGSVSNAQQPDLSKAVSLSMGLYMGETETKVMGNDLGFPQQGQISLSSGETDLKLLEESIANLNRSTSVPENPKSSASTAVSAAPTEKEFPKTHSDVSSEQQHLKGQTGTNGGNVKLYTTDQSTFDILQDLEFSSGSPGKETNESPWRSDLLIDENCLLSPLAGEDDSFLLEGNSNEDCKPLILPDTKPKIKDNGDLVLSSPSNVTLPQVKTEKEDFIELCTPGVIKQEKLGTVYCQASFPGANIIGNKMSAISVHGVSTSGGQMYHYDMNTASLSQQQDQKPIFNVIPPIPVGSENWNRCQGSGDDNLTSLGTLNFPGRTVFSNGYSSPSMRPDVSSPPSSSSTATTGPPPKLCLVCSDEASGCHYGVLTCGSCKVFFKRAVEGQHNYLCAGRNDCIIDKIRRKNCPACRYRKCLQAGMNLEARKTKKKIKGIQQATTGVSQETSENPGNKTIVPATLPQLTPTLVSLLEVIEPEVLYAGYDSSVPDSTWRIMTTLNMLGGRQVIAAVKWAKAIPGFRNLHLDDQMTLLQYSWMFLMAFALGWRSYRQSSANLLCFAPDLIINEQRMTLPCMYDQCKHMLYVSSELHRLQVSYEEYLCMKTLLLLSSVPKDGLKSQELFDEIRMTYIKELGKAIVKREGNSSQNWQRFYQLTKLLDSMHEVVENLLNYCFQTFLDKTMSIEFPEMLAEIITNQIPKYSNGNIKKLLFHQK

Turning to `CCCCCCCCCCCCSC`, the Potency entry in [1], in [2], in [3], in test [4], in test [17] and in test [18] was “inactive” each time. In addition, the outcome in test [5], in [6], in [7], in test [8], in [9] and in test [10] was inactive. Besides, the call in [11], in test [12], in test [13], in test [14], in test [15] and in test [16] was inactive.
As to `CCCc1ncc(C[n+]2ccccc2C)c(N)n1`, the Potency entry in test [1], in [2], in test [3], in test [4], in test [17] and in test [18] was “inactive” each time. Moreover, the compound was called inactive in test [5]. The fluorescence, relative to Rose Bengal in [6] was -0.079% [at 18.6 µM]. The fluorescence, % of fluorescein control in [7] is 0.0061% [at 18.6 µM]; in [15] it was 0.0635% [at 18.6 µM]. The fluorescence, % of triamterene in test [19] was -0.0062% [at 18.6 µM]. The fluorescence, % of fluorescein in test [9] is -0.083% [at 18.6 µM]. Besides, the fluorescence, % of fluorescent control in test [10] is -0.136% [at 18.6 µM]; in test [12], 0.0061% [at 18.6 µM]; in test [16], -0.0148% [at 18.6 µM]. Moreover, the activity change in [11] was -0.0094% [at 18.6 µM]. Moreover, the fluorescence, % of Rose Bengal in [13] was -0.0113% [at 18.6 µM].
Regarding `CNCCO`, the Potency entry in [1], in test [2], in [3], in test [4] and in test [20] was “inactive” throughout. The compound was called inactive in [6], in test [7], in test [19], in [8], in [9] and in test [10]. Moreover, the result in test [11], in [12], in [13], in test [14], in test [15] and in test [16] was inactive.
Consider `CN(C)C(=O)Oc1ccc[n+](C)c1`, for which the Potency result in test [1], in [2], in test [3], in [4], in test [20] and in test [18] was “inactive” in each case. Moreover, the outcome in [6], in [7], in test [19], in test [9], in test [10] and in [12] was inactive. Moreover, the outcome in test [13], in test [14], in [15] and in test [16] was inactive. The Potency in [17] is 26.8 µM (active).
For `C[N+](C)(C)CCCCCCCCCC[N+](C)(C)C`, the Potency result in test [1], in test [2], in test [3], in test [4] and in test [17] was “inactive” throughout. Also, the compound was called inactive in test [5], in [6], in test [7], in test [19], in test [8] and in [9]. The result in test [10], in test [11], in [12], in [15] and in test [16] was inactive.
Consider `O=C(O)CNC(=O)c1ccc(CO)o1`, for which the Potency entry in [1], in test [2], in test [3] and in [4] was “inactive” each time. Further, the result in [5], in test [6], in test [7], in test [19], in [9] and in [10] was inactive. Moreover, the compound was classed as inactive in [11], in [12], in test [13], in test [14], in [15] and in test [16].
For the compound `CC(=O)N1C[C@H](O)C[C@H]1C(=O)O`, the Potency result in test [1], in test [2], in test [3], in test [4], in [20] and in test [17] was “inactive” each time. The outcome in test [6], in test [7], in [19], in test [8], in test [9] and in test [10] was inactive. The call in test [11], in test [12], in [13], in test [14], in [15] and in [16] was inactive.

The record behind these values is PubChem BioAssay (Tox21).
